Compounds with a hit are over-represented: about 19% of the library has one in this group of screens.
HT1080 IDH1KD tx: toxicity to HT-1080 IDH1 knockdown cells (counter line); HT-1080 IDH1 knockdown viability, ATP luminescence, 48 h; Potency, µM (titrated, usually from 46.1 µM), inactives show at the top dose activity, negative = toxicity, hits mostly cytotoxic; actives 2% (n = 360,000); AID 686971;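 also: potency is read from the fitted curve at half-maximal effect; 0% = DMSO wells and -100% = cell-free medium wells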
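After a 2 h attachment period, IDH1KD HT-1080 cells took pin-transferred compound for 48 h at 37 °C; ATP-based luminescence after 10 min room-temperature reagent incubation reported viability.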
TDP1 cell noCPT: qHTS for Inhibitors of human tyrosyl-DNA phosphodiesterase 1 (TDP1): qHTS in cells in absence of CPT | Potency, µM (top dose mostly 46.2 µM), for inactives: at the highest dose activity change, negative = growth inhibition, usual class: inhibitors | AID 686978, 2013 | actives 15% (n = 420,000) | DT40 Tdp1-/- hTDP1 cells, no CPT, ATP luminescence, 48 h; also: potency is read from the fitted curve at half-maximal effect; nearly all actives have a fitted effect of over 55% in size
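No-CPT arm: Tdp1-/-;hTDP1 DT40 cells (400/well) plus compounds, incubated ≥48 hr at 37 °C. Readout CellTiter-Glo luminescence.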
HT1080-NT tox: kills 2HG-producing HT-1080-NT fibrosarcoma cells; HT-1080-NT fibrosarcoma viability, CellTiter-Glo ATP luminescence, 48 h; Potency, µM (titrated, usually from 46.1 µM), without a hit: at the top dose activity, negative = less viability, actives largely listed as cytotoxic; actives 1.6% (n = 360,000);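 also: NT is the 2HG producing partner of a matched IDH1 knockdown line; potency is read from the fitted curve at half-maximal effect; 0% = DMSO-treated cells and -100% = media-only wells without cells; nearly all actives have a fitted effect of over 55% in size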
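Toxicity toward the 2HG-producing NT line was scored as %Activity, normalised to DMSO and no-cell wells, from CellTiter-Glo luminescence after 48 hours' treatment.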
IL1B secr inh: blocks inflammasome-driven IL-1 beta release | activity change, % at 57.5 µM | actives 4.7% (n = 360,000) | THP-1 LPS/ATP IL-1B secretion, AlphaLISA, 16 h; hits give low values; in the data active = activity change below about -50%; inconclusive = mostly about -30% to -49%
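Secreted IL-1B measured by AlphaLISA bead assay after 16 h compound exposure of THP-1 cells; compounds (final up to 57.5 uM) added 1 h before LPS (250 ng/mL) and ATP (1.25 mM) stimulation; lower signal means less secretion.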
DT40 TDP1 CPT: DT40-hTDP1 cell growth loss with CPT; chicken DT40 Tdp1-/-;hTDP1 cells + 20 nM CPT, ATP luminescence, 48 h; Potency, µM (top dose mostly 46.2 µM), inactives show top-dose activity change, negative = growth inhibition, most hits filed as inhibitors; actives 12% (n = 420,000); AID 686979; also: potency is read from the fitted curve at half-maximal effect; nearly all actives have a fitted effect of over 55% in size
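Chicken DT40 Tdp1-/- cells complemented with human TDP1, 400 cells/well, exposed to compounds plus 20 nM camptothecin for at least 48 h at 37 C; viability read as ATP content by CellTiter-Glo luminescence.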
Starred values were filed as active, the others as inactive; ? = inconclusive; · = no result shown; [ ] = dose if it differs, or a comment. Unless noted, calls follow the shape of the dose curve; as a rule, active = well fitted curve in the direction sought with a large enough effect; inconclusive = small, poorly fitted or top-dose-only effect, or another doubt; inactive = no such curve, though single readings can be large; an effect the other way counts as inactive or inconclusive. Unless noted, % is scaled to controls: 0 for no effect and ±100 for the full control effect.

SMILES	HT1080 IDH1KD tx	TDP1 cell noCPT	HT1080-NT tox	IL1B secr inh	DT40 TDP1 CPT
c1ccc(-c2nc(N3CCN(c4ccccc4)CC3)nc(-n3ccnc3)n2)cc1	?	16µM*	11µM*	?	?
COc1cc([N+](=O)[O-])cc2cc(C(=O)N3CCCC3)c(=O)oc12	10%	-8%	15%	3	5%
Nc1nc2ccccc2n1C(=O)c1ccc(F)cc1	?	18µM*	?	-9	?
CCCCc1ccc(S(=O)(=O)NCCc2ccncc2)cc1	-19%	12µM*	-2%	18	23µM*
CCCSc1nnc(NC(=O)Nc2ccccc2OC)s1	4%	?	0%	49	?
O=C(NCc1ccccc1)c1ccc2c(c1)N(Cc1ccc(F)cc1)CCS2	·	18µM*	·	·	?
CCOC(=O)c1ccc2ncc(C(=O)OCC)c(NCCN(C)C)c2c1	14%	-16%	?	?	3%
COc1cc(NC(=O)CN2CCC(Cc3ccccc3)CC2)c(C)cc1[N+](=O)[O-]	9%	8.2µM*	6%	17	7.3µM*
Cc1cccc(OCC(=O)Nc2ccc(C(=O)OCc3cc(=O)n4nc(C5CC5)sc4n3)cc2)c1	·	-19%	·	·	-14%
COc1cc(CN(C(=O)COc2ccc(Cl)cc2)c2ccccn2)cc(OC)c1OC	·	8.2µM*	·	·	18µM*
C=CC[C@@H](CC(=O)N[C@H](CO)Cc1ccccc1)C(=O)N[C@H](COC(=O)[C@@H](CC=C)Cc1ccc(F)cc1)Cc1c[nH]c2ccccc12	?	18µM*	?	?	13µM*
O=P(Cc1ccccc1)(c1ccccc1)c1ccccc1	8%	?	10%	5	?
COc1ccc(C)c2sc(N(CCN(C)C)C(=O)c3ccc(S(=O)(=O)N(C)c4ccccc4)cc3)nc12	8%	?	0%	19	-19%
COc1ccc(NC(=O)C(CC(=O)O)Cc2ccccc2)cc1 (configuration not stated)	22%	1%	1%	0	-12%
S=C(NCCN1CCOCC1)N/N=C/c1cccs1	16%	4.1µM*	3%	-4	18µM*
CCCNC(=O)c1ccc2c(=O)n3c(-c4ccc(C)cc4)csc3nc2c1	-8%	-9%	-7%	4	-9%
Cc1scc(C(=O)NNC(=S)NC(C)c2ccccc2)c1C (configuration not stated)	9%	21µM*	12%	-6	16µM*
COCc1c(C(=O)NC2CCCC2)cnn1-c1nccc(-c2ccco2)n1	·	-16%	·	·	4%
CCc1ccc(-c2cc(C(=O)N/N=C/c3ccco3)[nH]n2)cc1	-16%	?	-4%	-10	-22%
CCCc1noc(-c2ccc(NCc3ccccc3OC)c([N+](=O)[O-])c2)n1	·	7.3µM*	·	·	10µM*
Cc1ccc(C)c2c1N(Cc1ccccc1)C(=O)C21OCCO1	-5%	?	1%	29	?
CN(Cc1nc(Cc2cccc(C(F)(F)F)c2)no1)C1CC(C)(C)NC(C)(C)C1	-1%	-14%	-3%	-4	-6%
CC1=NC(Nc2nc(C)c3ccccc3n2)=NC(C)(C)C1	2%	16µM*	-1%	-100*	21µM*
COCCN1C(=O)c2[nH]nc(-c3ccccc3O)c2C1c1ccc(OCc2ccccc2)c(OC)c1 (configuration not stated)	·	8.2µM*	·	·	?
CC(=O)c1c(C)nn(CC(O)COc2ccc3ccccc3c2)c1C (configuration not stated)	-11%	26µM*	0%	-14	?
SMILES	HT1080 IDH1KD tx	TDP1 cell noCPT	HT1080-NT tox	IL1B secr inh	DT40 TDP1 CPT
O=C(Nc1cccnc1)c1cc(-c2cccnc2)nc2ccc(Br)cc12	-1%	?	-2%	16	?
Cc1ccc(F)cc1NC(=S)NCCc1ccccc1	-10%	26µM*	-6%	-15	?
Cc1cc2c(c(-c3nc4ccccc4s3)c1)OC(CNC(=O)c1occc1C)C2 (configuration not stated)	·	?	·	·	19%[9.04 µM]
COc1ccc2nc(SCC(=O)Nc3ccccc3)[nH]c2c1	13%	-13%	8%	-21	?
COCOc1ccc(-c2ncc(OC)nc2NC(=O)c2cc(C)oc2C)cc1	-8%	-24%	-9%	-19	?
CCCCCC/C=C/c1ccc([C@H]2[C@H]3C=CC[C@@H](C)[C@@H]3C(=O)N2Cc2ccccc2)c(F)c1	4%	16µM*	13%	28	?
O=C(NCC1Cc2cccc(-c3cncnc3)c2O1)C1CC1 (configuration not stated)	·	-22%	·	·	3%[9.04 µM]
CCN(Cc1ccccc1)S(=O)(=O)c1nc2nc(C)c(C)c(C)n2n1	1%	-10%	0%	-4	-6%
O=C(CCN1C(=O)/C(=C\c2ccccc2)SC1=S)N1CCOCC1	7%	10µM*	6%	-63*	8.2µM*
O=C(NC(=S)Nc1cccnc1)c1ccccc1	6%	-19%	2%	1	-9%
CCOC(=O)Cn1c(=O)oc2cc(S(=O)(=O)N3CCN(c4cccc(Cl)c4)CC3)ccc21	·	6%	·	·	-12%

Screens deposited in PubChem BioAssay by National Center for Advancing Translational Sciences (NCATS).
